GALK inhibitor: galactokinase (human) inhibition | P51570 | Purified GALK, Kinase-Glo residual ATP luminescence | Potency, µM (doses to about 57.5 µM), most hits filed as inhibitors | 270,000 compounds, 0.007% hits | AID 1868
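Compounds were pin-transferred into ATP buffer (35 uM final), then GALK plus galactose (5 nM, 100 uM final) was added. After 1 h at room temperature, Kinase-Glo Plus was added and luminescence read after 10 min.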
TrxR1 substrate: is turned over as a substrate by rat TrxR1 | AID 588456 | O89049 | 390,000 compounds, 0.01% hits | Potency, µM (top dose mostly 114 µM) | purified TrxR1 substrate turnover, NADPH consumption readout; note: nearly all actives have a fitted effect of over 50% in size
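Rat TrxR1, dispensed at 90 nM, was prereduced with 400 uM NADPH (final) for 5 min at ~22 deg C, then incubated with compound 15 min before 400 uM selenite. A first-read NADPH fluorescence drop versus no-compound background flagged substrates.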
FBPA coupling cs: coupling enzyme interference in Giardia aldolase counter-screen; 290,000 compounds, 0.67% hits; AID 2472; activity change, negative = inhibition, % at 58.2 µM, hits read low; coupling enzyme system counterscreen, AmpLite Red fluorescence; in the data active = activity change below about -30%
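Compounds tested against the coupling enzymes alone at 57.5 uM final; readout was AmpLite Red fluorescence (525/598 nm) after 20 min at RT.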
RORgamma inh: inhibitors of mouse ROR gamma transcriptional activity; P51450; Drosophila S2 Gal4-RORgamma UAS-luciferase reporter, 20 h; Potency, µM (titrated, usually from 53.6 µM), usual class: inhibitors; 310,000 compounds, 5.4% hits; note: nearly all actives have a fitted effect of over 60% in size
Target sequence (P51450 whole entry, looked up, the tested form may be a part): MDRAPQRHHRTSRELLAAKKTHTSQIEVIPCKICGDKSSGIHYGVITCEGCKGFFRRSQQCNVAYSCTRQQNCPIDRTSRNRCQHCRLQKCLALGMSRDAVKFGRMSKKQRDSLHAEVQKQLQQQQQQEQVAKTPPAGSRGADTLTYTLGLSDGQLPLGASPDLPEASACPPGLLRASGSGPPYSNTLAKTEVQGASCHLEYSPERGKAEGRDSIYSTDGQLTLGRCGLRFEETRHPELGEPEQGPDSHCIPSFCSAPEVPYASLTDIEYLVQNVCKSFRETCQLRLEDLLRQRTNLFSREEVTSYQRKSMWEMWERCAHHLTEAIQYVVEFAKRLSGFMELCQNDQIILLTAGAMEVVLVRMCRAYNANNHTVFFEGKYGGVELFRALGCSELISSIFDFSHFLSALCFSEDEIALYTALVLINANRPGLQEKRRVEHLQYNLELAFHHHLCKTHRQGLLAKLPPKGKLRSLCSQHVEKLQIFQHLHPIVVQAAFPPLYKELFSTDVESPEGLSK
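Drosophila Schneider cells stably carrying a metallothionein-driven Gal4 DBD–ROR gamma fusion and a UAS-Photinus luciferase reporter were exposed to compound for 1 hr, then induced with copper sulfate (700 uM final) for 20 hr at ambient temperature before luminescence reading.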
VP16 counter: counter-screen for ROR gamma inhibitors: Gal4-VP16 reporter; Potency, µM (top dose mostly 53.6 µM), hits mostly inhibitors; Drosophila S2 Gal4-VP16 UAS-luciferase, luminescence, 20 h; 310,000 compounds, 3.5% hits;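 note: Gal4-VP16 expression switched on by copper sulfate through the metallothionein promoter; nearly all actives have a fitted effect of over 50% in size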
rTrxR1 inhibitor: rat TrxR1 inhibition; recombinant rTrxR1, NADPH fluorescence consumption, selenite substrate; 390,000 compounds, 1% hits; Potency, µM (top dose mostly 114 µM), hits mostly inhibitors; AID 588453; note: nearly all actives have a fitted effect of over 65% in size
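Rat TrxR1 (90 nM in the dispensed reagent) was pre-reduced with 400 uM NADPH for 5 min at room temperature, then incubated with compound for 15 min. After 400 uM selenite was added, NADPH fluorescence (Ex 340/Em 450 nm) was followed for 8 min.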
Numbers stand for hits; [ ] = another dose, or the depositor's remark. Sampled rows, rich in hits. Any-hit rate of the full collection: about 5.9%. Unless noted, calls come from the whole dose curve; as a rule, active = well fitted curve in the direction sought with a large enough effect; inconclusive = small, poorly fitted or top-dose-only effect, or another doubt; inactive = no such curve, though single readings can be large; an effect the other way counts as inactive or inconclusive.

`Cn1c(CCNC(=O)c2ccco2)nc2cc(NC(=O)c3ccco3)ccc21` gave GALK inhibitor inactive, TrxR1 substrate inactive, FBPA coupling cs inactive, RORgamma inh inactive, VP16 counter inactive and rTrxR1 inhibitor inactive.
COc1ccc(/C=N/NC(=S)Nc2ccccc2[N+](=O)[O-])cc1O was read as GALK inhibitor inactive, TrxR1 substrate inactive, FBPA coupling cs inactive, RORgamma inh 5.6µM, VP16 counter 3.2µM and rTrxR1 inhibitor inactive.
For S=C(Nc1ccccc1)N1CCC(Cc2ccccc2)CC1 the results were GALK inhibitor inactive, TrxR1 substrate inactive, FBPA coupling cs inactive, RORgamma inh 6.3µM, VP16 counter 6.3µM and rTrxR1 inhibitor inactive.
`O=C(/C=C/c1ccccc1)NC(=S)Nc1ccc(N2CCOCC2)c(Cl)c1` gave GALK inhibitor inactive, TrxR1 substrate inactive, FBPA coupling cs inactive, RORgamma inh 2.51µM, VP16 counter inconclusive and rTrxR1 inhibitor inactive.
CCCn1c(COc2ccccc2OC)nc2ccccc21 was read as GALK inhibitor inactive, TrxR1 substrate inactive, FBPA coupling cs inactive, RORgamma inh 10µM, VP16 counter inconclusive and rTrxR1 inhibitor inactive.
COCC(C)NC(=O)c1noc2c1CCc1cc(OC)ccc1-2 (stereo not drawn) was read as GALK inhibitor inactive, TrxR1 substrate inactive, FBPA coupling cs inactive, RORgamma inh inconclusive, VP16 counter inactive and rTrxR1 inhibitor 10µM.
For O=C(CCn1c(=O)oc2cc(Cl)ccc21)Nc1ccc(N2CCOCC2)cc1 the results were GALK inhibitor inactive, TrxR1 substrate inactive, FBPA coupling cs inactive, RORgamma inh inactive, VP16 counter inactive and rTrxR1 inhibitor inactive.
Clc1cccc(Cl)c1Cn1cnc2c(NCc3ccco3)ncnc21 was read as GALK inhibitor inactive, TrxR1 substrate inactive, FBPA coupling cs inactive, RORgamma inh inactive, VP16 counter inactive and rTrxR1 inhibitor inactive.
CCN1CCN(C(c2ccc(Cl)cc2)c2c(O)cc(C)n(CCOC)c2=O)CC1 (stereo not drawn) was read as TrxR1 substrate inactive and rTrxR1 inhibitor inconclusive.
For CCNC(=O)COC(=O)c1cc(-c2ccco2)nc2ccccc12 the results were TrxR1 substrate inactive, FBPA coupling cs inactive, RORgamma inh inactive, VP16 counter inactive and rTrxR1 inhibitor 11µM.
For Oc1ccc(Cl)cc1-c1cc(-c2ccccc2Cl)[nH]n1 the results were GALK inhibitor inactive, TrxR1 substrate inactive, FBPA coupling cs inactive, RORgamma inh 4.47µM, VP16 counter 10µM and rTrxR1 inhibitor inactive.
Screening O=C(CCSCc1ccccc1Cl)N1CCN(c2ccc(F)cc2)CC1 returned TrxR1 substrate inactive and rTrxR1 inhibitor inactive.
Screening CC(C)CN(C)c1ccc(/C=C2\C=Cc3ccccc32)cc1 returned TrxR1 substrate inactive and rTrxR1 inhibitor 45µM.
`CC(=O)C1=C(C)OC(N)=C(C#N)C1c1cc2cc(C)c(C)cc2nc1Cl` (stereo not drawn) gave GALK inhibitor inactive, TrxR1 substrate inactive, FBPA coupling cs inactive, RORgamma inh inactive, VP16 counter inactive and rTrxR1 inhibitor inactive.
CCCOC(=O)c1ccc(OCC(O)Cn2c(C)nc3ccccc32)cc1 (stereo not drawn) was read as GALK inhibitor inactive, TrxR1 substrate inactive, FBPA coupling cs inactive, RORgamma inh inconclusive, VP16 counter 3.16µM and rTrxR1 inhibitor inactive.
Screening COc1ccc(NC(=O)c2cnn(-c3ccccc3)c2C)cc1OC returned GALK inhibitor inactive, TrxR1 substrate inactive, FBPA coupling cs inactive, RORgamma inh inactive, VP16 counter inactive and rTrxR1 inhibitor inactive.
Screening CC(=O)Nc1ccc(/C=C2\Sc3ccccc3C2=O)cc1 returned GALK inhibitor inactive, TrxR1 substrate inactive[2.29 µM], FBPA coupling cs inactive, RORgamma inh inactive, VP16 counter inactive and rTrxR1 inhibitor inactive.

Compound activity deposited in PubChem by National Center for Advancing Translational Sciences (NCATS).
